The panel holds about 83,000 compounds, 20% with a hit somewhere; the sample as a whole holds those more often.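 Single-dose data. Exposure time 48 hours. Values below 10 considered active.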 Activity calls are given as the source filed them.
system: MDA-MB-468 breast; experiment: NCI-60 one-dose screen, 48 h (100 = growth as untreated, 0 = no growth, -100 = all killed); conditions: 10 µM unless noted

SMILES | growth
CC1=C(C)C(=O)C(Nc2ccc3c(c2)OCCO3)=C(Br)C1=O | 28.1% (inactive)
Nc1nc2ccc3[nH]ncc3c2c2c1CCCC2 | -46.8% (active)
C#CCN1C(=O)/C(=c2\sc3n(c2=O)C2C(NN=3)N(CC)C(=O)N2CC)c2ccccc21 (centres undefined) | -26.9% (active)
N#Cc1ccc(-c2ccc(-c3cccs3)o2)cc1F | 6.91% (active)
NC(=O)/C=C/C(=O)c1c(Cl)cccc1Cl | -83.5% (active)
COc1ccc(C2=Nn3c(nnc3-n3nc(C)cc3C)SC2)cc1 | 22.2% (inactive)
O=C(CS(=O)c1oc(-c2cccs2)nc1S(=O)(=O)c1ccc(Br)cc1)c1ccccc1 (centres undefined) | 101% (inactive)
c1csc(-c2cn3nc(-c4c[nH]c5ccccc45)sc3n2)c1 | 19.4% (inactive)
C=C(C)[C@@H]1CC[C@]2(COCCC#N)CC[C@]3(C)[C@H](CC[C@@H]4[C@@](C)(CCCNCCC#N)[C@H](C(=C)C)CC[C@]43C)[C@@H]12 | 16.3% [100 µM] (inactive)
COc1cc(C2CC(c3ccc(Nc4ccnc5cc(Cl)ccc45)cc3)=NN2c2ccc(Cl)cc2)cc(OC)c1OC (centres undefined) | 41.9% (inactive)
COc1cc(-c2nc(SCc3ccc(C)cc3)[nH]c(=O)c2C#N)ccc1OCc1ccccc1 | 87.3% (inactive)
O=C1CC(C(F)(F)F)Cc2nc3ccc(Br)cc3cc21 (centres undefined) | 94.8% (inactive)
Cn1c(/C=C(\C#N)c2ccccc2)nc2c(N3CCOCC3)nc(Cl)nc21 | -47.9% (active)
O=C1c2ccccc2OC=C(c2ccccc2)N1CCCCN1CCCCC1 | -6.27% (active)
